In assay [1] the target is T1, Ephrin type-A receptor 3 (Homo sapiens) (UniProt P29320).
T1 sequence (whole entry): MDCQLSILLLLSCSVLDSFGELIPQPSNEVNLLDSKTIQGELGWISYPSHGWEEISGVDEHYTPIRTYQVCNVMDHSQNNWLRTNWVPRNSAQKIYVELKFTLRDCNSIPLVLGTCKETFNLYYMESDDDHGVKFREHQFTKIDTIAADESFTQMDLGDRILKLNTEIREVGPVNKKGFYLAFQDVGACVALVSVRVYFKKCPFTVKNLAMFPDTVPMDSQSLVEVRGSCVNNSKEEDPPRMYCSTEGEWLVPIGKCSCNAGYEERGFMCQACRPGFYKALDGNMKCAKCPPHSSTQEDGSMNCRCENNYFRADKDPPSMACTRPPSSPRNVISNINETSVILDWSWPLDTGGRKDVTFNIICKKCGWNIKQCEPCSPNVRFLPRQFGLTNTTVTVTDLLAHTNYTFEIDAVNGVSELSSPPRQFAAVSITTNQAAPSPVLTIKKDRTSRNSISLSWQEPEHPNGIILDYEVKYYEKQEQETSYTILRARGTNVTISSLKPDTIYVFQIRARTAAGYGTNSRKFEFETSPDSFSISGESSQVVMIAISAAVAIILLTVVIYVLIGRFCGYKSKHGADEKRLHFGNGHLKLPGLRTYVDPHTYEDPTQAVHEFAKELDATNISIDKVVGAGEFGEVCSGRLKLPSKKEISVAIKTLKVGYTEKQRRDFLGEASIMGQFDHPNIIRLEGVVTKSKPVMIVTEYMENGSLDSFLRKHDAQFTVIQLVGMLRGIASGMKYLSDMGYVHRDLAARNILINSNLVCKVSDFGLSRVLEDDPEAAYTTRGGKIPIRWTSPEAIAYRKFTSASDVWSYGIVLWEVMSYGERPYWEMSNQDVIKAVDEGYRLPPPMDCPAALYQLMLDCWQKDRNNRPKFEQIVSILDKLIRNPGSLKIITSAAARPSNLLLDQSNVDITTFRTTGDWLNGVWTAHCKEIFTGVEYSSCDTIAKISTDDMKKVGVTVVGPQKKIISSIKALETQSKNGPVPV
The conditions noted are these: at 10 µM.

The target of assay [2] is T2, Ephrin type-A receptor 8 (Homo sapiens) (UniProt P29322).
T2 sequence (whole entry): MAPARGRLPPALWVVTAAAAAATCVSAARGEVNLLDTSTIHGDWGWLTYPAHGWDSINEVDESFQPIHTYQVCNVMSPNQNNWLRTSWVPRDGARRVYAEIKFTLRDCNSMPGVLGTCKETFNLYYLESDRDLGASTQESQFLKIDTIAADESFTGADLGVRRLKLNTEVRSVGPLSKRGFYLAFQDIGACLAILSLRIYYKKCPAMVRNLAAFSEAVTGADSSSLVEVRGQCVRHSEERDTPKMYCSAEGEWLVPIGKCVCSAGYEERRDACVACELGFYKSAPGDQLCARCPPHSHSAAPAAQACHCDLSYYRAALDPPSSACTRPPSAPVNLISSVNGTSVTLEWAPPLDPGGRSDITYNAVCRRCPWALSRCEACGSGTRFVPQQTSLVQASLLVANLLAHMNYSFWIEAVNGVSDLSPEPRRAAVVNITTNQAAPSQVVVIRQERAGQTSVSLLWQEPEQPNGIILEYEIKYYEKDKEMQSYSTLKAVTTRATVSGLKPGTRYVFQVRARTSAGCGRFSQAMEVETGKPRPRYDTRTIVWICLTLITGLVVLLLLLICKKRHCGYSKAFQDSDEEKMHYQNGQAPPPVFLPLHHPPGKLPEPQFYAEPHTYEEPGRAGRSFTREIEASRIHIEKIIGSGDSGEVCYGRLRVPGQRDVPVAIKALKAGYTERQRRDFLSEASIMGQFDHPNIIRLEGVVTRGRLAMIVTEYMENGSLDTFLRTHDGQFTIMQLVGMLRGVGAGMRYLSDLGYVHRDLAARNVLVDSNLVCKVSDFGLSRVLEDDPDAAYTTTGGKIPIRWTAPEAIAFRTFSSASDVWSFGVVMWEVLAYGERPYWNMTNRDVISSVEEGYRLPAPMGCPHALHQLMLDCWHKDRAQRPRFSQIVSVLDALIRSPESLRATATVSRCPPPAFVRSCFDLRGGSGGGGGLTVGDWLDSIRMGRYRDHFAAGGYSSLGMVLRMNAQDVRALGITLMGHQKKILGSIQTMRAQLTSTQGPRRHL
The conditions noted are these: at 1 µM.

The target of assay [3] is T2, Ephrin type-A receptor 8 (Homo sapiens). As to conditions: at 10 µM; call rule not given here.
Assay [4] addresses T3, Ephrin type-B receptor 1 (Homo sapiens) (UniProt P54762).
T3 sequence (whole entry): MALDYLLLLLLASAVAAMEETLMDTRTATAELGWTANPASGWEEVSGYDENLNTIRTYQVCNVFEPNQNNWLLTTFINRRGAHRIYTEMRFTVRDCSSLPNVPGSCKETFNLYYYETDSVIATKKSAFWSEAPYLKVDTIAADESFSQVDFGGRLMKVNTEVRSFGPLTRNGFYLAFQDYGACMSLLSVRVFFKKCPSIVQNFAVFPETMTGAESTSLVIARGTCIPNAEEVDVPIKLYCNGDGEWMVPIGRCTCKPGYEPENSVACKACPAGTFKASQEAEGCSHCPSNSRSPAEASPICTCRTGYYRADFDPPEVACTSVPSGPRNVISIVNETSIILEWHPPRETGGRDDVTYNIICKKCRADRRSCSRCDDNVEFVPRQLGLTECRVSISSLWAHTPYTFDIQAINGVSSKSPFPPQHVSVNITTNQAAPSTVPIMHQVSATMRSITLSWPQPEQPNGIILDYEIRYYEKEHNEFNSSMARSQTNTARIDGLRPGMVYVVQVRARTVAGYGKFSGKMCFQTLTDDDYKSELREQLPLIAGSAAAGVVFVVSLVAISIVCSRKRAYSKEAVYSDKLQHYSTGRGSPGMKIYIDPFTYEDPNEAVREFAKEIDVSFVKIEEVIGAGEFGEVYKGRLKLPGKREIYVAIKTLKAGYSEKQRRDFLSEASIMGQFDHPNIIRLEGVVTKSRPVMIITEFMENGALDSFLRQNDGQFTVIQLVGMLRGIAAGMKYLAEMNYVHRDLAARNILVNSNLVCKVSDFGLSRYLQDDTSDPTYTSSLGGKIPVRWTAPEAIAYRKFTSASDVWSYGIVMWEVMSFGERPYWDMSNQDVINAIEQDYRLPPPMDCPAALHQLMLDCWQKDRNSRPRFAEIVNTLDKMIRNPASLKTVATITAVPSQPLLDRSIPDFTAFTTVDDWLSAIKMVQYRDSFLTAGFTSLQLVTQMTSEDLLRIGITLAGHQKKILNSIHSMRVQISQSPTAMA
As to conditions: at 1 µM.

In assay [5] the target is T3, Ephrin type-B receptor 1 (Homo sapiens). As to conditions: at 10 µM.
The target in assay [6] is T4, Ephrin type-B receptor 2 (Homo sapiens) (UniProt P29323).
T4 sequence (whole entry): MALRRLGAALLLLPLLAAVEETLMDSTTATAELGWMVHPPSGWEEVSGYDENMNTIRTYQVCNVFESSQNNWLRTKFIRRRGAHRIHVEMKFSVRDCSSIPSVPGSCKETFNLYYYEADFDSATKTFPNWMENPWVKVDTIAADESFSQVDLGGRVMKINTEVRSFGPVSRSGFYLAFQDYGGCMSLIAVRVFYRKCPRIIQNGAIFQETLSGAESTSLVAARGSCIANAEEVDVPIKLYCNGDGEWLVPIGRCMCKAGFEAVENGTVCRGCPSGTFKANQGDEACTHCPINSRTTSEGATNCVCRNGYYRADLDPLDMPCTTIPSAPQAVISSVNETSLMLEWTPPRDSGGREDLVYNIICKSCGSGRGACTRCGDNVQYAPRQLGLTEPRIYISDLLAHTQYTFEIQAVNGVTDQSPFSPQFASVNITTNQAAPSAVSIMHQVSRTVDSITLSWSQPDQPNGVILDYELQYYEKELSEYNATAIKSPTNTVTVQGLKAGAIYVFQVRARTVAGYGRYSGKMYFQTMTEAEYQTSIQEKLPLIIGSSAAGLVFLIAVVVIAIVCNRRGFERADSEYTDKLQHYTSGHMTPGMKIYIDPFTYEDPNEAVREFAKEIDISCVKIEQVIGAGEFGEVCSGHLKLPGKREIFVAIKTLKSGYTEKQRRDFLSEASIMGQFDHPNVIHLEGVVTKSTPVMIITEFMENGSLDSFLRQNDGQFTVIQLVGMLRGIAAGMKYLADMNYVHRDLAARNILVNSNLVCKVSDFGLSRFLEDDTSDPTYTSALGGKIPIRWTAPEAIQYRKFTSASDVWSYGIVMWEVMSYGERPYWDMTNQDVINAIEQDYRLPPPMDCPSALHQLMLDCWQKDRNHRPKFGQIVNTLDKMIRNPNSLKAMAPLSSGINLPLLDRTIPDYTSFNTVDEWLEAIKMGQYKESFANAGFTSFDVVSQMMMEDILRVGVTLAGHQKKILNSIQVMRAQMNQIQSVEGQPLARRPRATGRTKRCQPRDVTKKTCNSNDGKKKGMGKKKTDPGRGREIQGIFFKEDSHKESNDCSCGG
The conditions noted are these: at 1 µM.

Assay [7] concerns the target T4, Ephrin type-B receptor 2 (Homo sapiens). The conditions noted are these: at 10 µM.
The target in assay [8] is T5, Ephrin type-B receptor 3 (Homo sapiens) (UniProt P54753).
T5 sequence (whole entry): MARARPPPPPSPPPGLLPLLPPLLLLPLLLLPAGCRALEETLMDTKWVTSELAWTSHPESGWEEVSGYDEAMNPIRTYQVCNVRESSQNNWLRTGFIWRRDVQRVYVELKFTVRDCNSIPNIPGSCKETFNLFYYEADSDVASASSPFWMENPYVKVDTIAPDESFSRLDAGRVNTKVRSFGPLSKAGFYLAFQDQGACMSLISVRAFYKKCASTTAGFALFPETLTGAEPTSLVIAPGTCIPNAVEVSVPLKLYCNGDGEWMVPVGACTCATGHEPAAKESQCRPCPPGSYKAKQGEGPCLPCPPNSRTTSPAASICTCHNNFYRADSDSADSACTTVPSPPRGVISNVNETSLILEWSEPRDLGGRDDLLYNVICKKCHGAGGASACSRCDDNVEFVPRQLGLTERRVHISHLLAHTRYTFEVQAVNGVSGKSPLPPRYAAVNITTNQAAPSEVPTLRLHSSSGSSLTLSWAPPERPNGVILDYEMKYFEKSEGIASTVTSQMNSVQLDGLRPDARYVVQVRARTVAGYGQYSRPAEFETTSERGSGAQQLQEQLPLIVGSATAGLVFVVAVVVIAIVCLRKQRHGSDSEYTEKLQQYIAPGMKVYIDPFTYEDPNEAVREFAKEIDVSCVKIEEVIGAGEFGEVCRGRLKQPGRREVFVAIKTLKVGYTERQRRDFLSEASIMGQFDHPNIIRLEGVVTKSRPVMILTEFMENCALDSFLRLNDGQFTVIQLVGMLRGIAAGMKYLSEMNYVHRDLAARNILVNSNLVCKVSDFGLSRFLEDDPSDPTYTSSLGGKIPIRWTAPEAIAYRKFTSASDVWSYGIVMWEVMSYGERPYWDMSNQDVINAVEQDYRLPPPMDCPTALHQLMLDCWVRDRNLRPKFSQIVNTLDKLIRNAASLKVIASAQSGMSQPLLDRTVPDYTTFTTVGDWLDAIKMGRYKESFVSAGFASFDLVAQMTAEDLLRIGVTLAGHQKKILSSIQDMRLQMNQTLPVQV
As to conditions: at 1 µM.

In assay [9] the target is T6, Ephrin type-B receptor 4 (Homo sapiens) (UniProt P54760).
T6 sequence (whole entry): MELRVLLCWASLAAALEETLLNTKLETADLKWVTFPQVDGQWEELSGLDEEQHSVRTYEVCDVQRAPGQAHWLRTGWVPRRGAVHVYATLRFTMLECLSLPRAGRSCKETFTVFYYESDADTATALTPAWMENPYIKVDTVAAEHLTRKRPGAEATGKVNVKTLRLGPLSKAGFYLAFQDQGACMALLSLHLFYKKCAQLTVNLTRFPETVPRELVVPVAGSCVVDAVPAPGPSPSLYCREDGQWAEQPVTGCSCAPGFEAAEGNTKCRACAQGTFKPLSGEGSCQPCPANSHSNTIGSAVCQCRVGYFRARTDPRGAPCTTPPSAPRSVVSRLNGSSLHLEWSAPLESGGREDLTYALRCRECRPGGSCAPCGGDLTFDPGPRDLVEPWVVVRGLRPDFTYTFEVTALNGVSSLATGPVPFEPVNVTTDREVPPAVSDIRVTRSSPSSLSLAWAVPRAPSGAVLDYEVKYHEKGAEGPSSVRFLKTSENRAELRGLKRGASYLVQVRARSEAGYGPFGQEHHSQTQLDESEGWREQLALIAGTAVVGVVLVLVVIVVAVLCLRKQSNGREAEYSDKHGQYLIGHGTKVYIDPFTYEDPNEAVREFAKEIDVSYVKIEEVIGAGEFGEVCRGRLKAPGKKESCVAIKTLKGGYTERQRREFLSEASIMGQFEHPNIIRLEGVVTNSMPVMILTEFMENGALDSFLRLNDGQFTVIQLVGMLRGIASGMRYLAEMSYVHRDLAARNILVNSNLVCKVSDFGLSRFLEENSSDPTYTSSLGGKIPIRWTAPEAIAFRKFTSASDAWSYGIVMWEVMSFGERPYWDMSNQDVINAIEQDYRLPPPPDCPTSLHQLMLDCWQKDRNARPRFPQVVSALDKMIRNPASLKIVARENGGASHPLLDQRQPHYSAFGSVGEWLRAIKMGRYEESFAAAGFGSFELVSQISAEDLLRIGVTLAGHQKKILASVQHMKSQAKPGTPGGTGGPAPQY
As to conditions: at 10 µM.

Assay [10] concerns the target Focal adhesion kinase 1 (Homo sapiens) (UniProt Q05397). The conditions noted are these: at 1 µM.

Chain of Focal adhesion kinase 1 (Homo sapiens) (Q05397 2-1052 limits assumed): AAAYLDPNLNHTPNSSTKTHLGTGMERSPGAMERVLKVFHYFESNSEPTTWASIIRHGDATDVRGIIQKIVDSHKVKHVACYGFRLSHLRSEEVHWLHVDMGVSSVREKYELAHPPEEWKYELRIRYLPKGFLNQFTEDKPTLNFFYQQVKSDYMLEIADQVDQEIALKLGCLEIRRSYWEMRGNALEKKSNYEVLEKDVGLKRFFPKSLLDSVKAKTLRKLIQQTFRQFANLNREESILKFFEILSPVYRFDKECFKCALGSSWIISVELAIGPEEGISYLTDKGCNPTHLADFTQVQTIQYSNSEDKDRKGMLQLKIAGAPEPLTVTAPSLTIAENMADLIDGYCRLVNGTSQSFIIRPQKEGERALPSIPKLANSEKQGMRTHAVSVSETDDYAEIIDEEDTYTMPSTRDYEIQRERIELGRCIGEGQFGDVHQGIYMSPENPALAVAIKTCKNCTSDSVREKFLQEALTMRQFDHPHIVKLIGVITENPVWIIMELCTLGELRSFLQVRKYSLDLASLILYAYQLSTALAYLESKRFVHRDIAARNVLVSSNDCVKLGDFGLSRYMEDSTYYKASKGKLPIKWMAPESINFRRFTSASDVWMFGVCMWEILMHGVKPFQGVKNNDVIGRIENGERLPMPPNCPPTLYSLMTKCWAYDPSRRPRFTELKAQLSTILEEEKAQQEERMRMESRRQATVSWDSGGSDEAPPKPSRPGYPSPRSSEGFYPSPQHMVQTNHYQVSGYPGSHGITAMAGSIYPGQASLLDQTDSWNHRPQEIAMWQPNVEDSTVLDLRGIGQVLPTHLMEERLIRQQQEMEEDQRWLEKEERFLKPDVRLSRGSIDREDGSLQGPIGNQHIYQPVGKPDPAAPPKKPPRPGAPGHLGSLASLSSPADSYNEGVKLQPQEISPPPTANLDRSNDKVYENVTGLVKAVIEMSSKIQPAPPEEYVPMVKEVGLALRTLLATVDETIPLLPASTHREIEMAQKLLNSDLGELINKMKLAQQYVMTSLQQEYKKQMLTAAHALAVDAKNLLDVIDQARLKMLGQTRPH

Regarding `O=C(Nc1nc2ccccc2n1CCN1CCOCC1)c1cccc([N+](=O)[O-])c1`, the residual activity (in general, the signal under treatment as a percentage of the control signal) came to 81% in assay [1]; 108% in [2]; 103% in [3]; 100% in assay [4]; 103% in assay [5]; 113% in assay [6]. Moreover, the residual activity in assay [7] was 110%; in [8] it was 110% (inactive); in assay [9] it was 109%; in [10] it was 131%.

For the compound `CN([C@@H](Cc1ccc(OS(=O)(=O)c2cccc3cnccc23)cc1)C(=O)N1CCN(c2ccccc2)CC1)S(=O)(=O)c1cccc2cnccc12`, the residual activity in [7] was 131%; in assay [8], 116% (inactive); in [10] it was 119%.

The record behind these values is ChEMBL document CHEMBL2218924, “A broad activity screen in support of a chemogenomic map for kinase signalling research and drug discovery” (Biochem J, 2013).
